This note sets out measurements from PubChem BioAssay.

For part of these data: Entries with a potency or affinity are not part of this list. The source made the active and inactive calls. Unless noted, the rule behind the calls is not given here.

Assay [1] is described as follows: compounds altering circadian rhythm period length – cell-based, LOPAC library, luminescence reporter (AID 2774).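 Note: values are relative to mean of DMSO wells on each plate.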 Conditions: circadian reporter cells, at 7 µM, actives lie on both sides.
For assay [2], the system named is Hepatitis C virus NS3 helicase. As to the kind of experiment: blockers of NS3h binding to ssDNA – biochemical, fluorescence polarization, LOPAC1280 library, primary screen (AID 687035; in the data active = inhibition above about 37%). Conditions: Purified HCV NS3 helicase, Cy5-dT15 ssDNA binding fluorescence polarization; stronger effect = higher value; concentration not given here. (In general: Polarisation of emitted light reports the rotation of a fluorescent probe.)

Assay [3] in a line: compounds altering Cy5-DNA-NS3h complex signal – biochemical, LOPAC1280, artefact control for HCV NS3 helicase inhibitor project (AID 687037). To be noted: Cy5-DNA-NS3h complex fluorescence interference counterscreen.
The nature of assay [4]: compounds altering viability of human ES cells (AID 493140).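 Note: cells exposed to compounds for four days before counting.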 To be noted: human embryonic stem cell survival screen; stronger effect = higher value.
Assay [5] can be described thus: blockers of polyQ-driven CASP3 activation – cell-based (AID 1583). Conditions: polyglutamine-induced caspase-3 activation, cell assay; stronger effect = higher value;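 tested at 10 µM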.
Assay [6] is described as follows: yeast 75Q aggregation reduction – 75Q-TubU reporter (AID 1593). To be noted: Yeast 75Q polyglutamine aggregation reporter.
Assay [7] can be described thus: restoration of touch response, mutant HTT neurons – whole organism, C. elegans mechanosensory neurons, N-terminal huntingtin (AID 1599). Conditions: C. elegans polyQ-huntingtin mechanosensory neurons, stronger effect = higher value.
Assay [8] in a line: blockers of cytochrome c efflux from mitochondria – biochemical, purified mitochondria (AID 1603).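 Note: mouse liver mitochondria challenged with calcium chloride; signal normalized to the plate average as 100%.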 To be noted: stronger effect = lower value.
The nature of assay [9]: chitosan synthesis blockers in C. neoformans – flow cytometry, Cibacron Brilliant Red staining (AID 1347148).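 Note: compound exposure lasted three days at 37 degrees C.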 To be noted: Cryptococcus neoformans chitosan, stronger effect = lower value; at 10 µM unless noted.
Assay [10] can be described thus: growth inhibition, single agents and combos, LFS_MB_1R, cell-based, cisplatin or BGB combos, synergistic combos for chromothripsis tumors (AID 1671452; in the data active = inhibition above about 80%;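 note: cells exposed for 96 hours before readout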). Conditions: LFS_MB_1R medulloblastoma cells, stronger effect = higher value.
Assay [11] is described as follows: growth inhibition, single agents and combos, CRL2098, cell-based, BGB or cisplatin IC20 combos, synergistic combos for chromothripsis tumors (AID 1671454; in the data active = inhibition above about 80%;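 note: cells exposed for 96 h before readout; 0% = vehicle DMSO and 100% = killing by high DMSO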). To be noted: CRL2098 osteosarcoma cells, drug combinations, stronger effect = higher value.
A short description of assay [12]: growth inhibition, single agents and combos, HD-MB03, cell-based, BGB or cisplatin IC20 combos, synergistic combos for chromothripsis tumors (AID 1671455; in the data active = inhibition above about 83%;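 note: 0% = vehicle DMSO and 100% = high DMSO as cytotoxic control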). To be noted: HD-MB03 medulloblastoma cells, stronger effect = higher value.
A short description of assay [13]: growth inhibition, single agents and combos, UWB1.289, cell-based, BGB or cisplatin combos, synergistic combos for chromothripsis tumors (AID 1671456; in the data active = inhibition above about 80%;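 note: cells exposed to compound for four days; 0% = vehicle DMSO and 100% = killing by high DMSO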). To be noted: UWB1.289 ovarian carcinoma cells, stronger effect = higher value.
Assay [14] is described as follows: growth inhibition, single agents and combos, LFS_MB_2R, cell-based, cisplatin combos, synergistic combos for chromothripsis tumors (AID 1671457; in the data active = inhibition above about 80%;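 note: cells exposed to compound for four days before readout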). To be noted: LFS_MB_2R medulloblastoma cells, stronger effect = higher value.
Assay [15] is described as follows: growth inhibition, MDA-MB-436, cell-based, BGB or cisplatin combos, synergistic combos for chromothripsis tumors (AID 1671458).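 Note: cells exposed for 96 hours; 0% = vehicle DMSO and 100% = killing by high DMSO.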 To be noted: MDA-MB-436 breast carcinoma growth inhibition, drug combinations, stronger effect = higher value.
Assay [16] is described as follows: UWB1.289_BRCA1 ovarian cancer growth, cell-based, BGB or cisplatin combinations (AID 1671459; in the data active = inhibition above about 80%). To be noted: UWB1.289 BRCA1 ovarian carcinoma, drug combinations, stronger effect = higher value.
Assay [17] is described as follows: drug combination toxicity in non-malignant astrocytes – cell-based, BGB or cisplatin IC20 combos, cytotoxicity control for chromothriptic childhood tumor combination screen (AID 1671460; in the data active = inhibition above about 80%;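 note: cells exposed to compounds for 96 hours before viability readout; 0% = vehicle and 100% = killing control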). To be noted: Human astrocytes, viability inhibition, drug combinations, at 0.5 µM, stronger effect = higher value.
The nature of assay [18]: BT084 cell growth, single and combined drugs, ICGC_MB145, cisplatin and BGB IC40 combos (AID 1671461; in the data active = inhibition above about 80%;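 note: cells exposed to drugs for 96 hours; 0% = vehicle DMSO and 100% = high DMSO full killing control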). Conditions: BT084 medulloblastoma cells, drug combinations, stronger effect = higher value.
A short description of assay [19]: RCMB18 cell growth, single agent and combined, cisplatin and BGB IC40 combos (AID 1671462; in the data active = inhibition above about 80%;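 note: cells exposed to compound for four days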). To be noted: RCMB18 medulloblastoma cells, stronger effect = higher value.
Assay [20] can be described thus: CRL1545 cell growth, single agent and combined, cisplatin and BGB IC20 combos (AID 1671464; in the data active = inhibition above about 80%;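 note: cells exposed to compound for 96 hours before readout; 0% = vehicle DMSO and 100% = high DMSO killing control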). Conditions: CRL1545 osteosarcoma cells, stronger effect = higher value.
Setting [21] is: measured here: combination with cisplatin, at 0.5 µM.
The mark [22] stands for this setting: measured here: combination with cisplatin, at 5 µM.

The term inhibition denotes the relative decrease from the control value, in per cent. As to `CN(C)CCCC1(c2ccc(F)cc2)OCc2cc(C#N)ccc21` (stereo unspecified), the period change in assay [1] was -0.06 h (inactive). For the same molecule, the inhibition in assay [2] is -4% (inactive). In addition, the fluorescence ratio (interference) in assay [3] was 1 (inactive).

In the case of `COc1nc(C)nc(Cl)c1NC1=NCCN1`, in assay [1], the period change is -0.08 h (inactive). Also, in [4], the survival was 21 (inactive). Further, the inhibition in assay [2] was -4% (inactive). Also, the fluorescence ratio (interference) in assay [3] was 0.9 (inactive).

With `CC(C)(S)C(N)C(=O)O` (stereo unspecified), in assay [5], the inhibition is 22.3%. This molecule also yielded a score in assay [6] of 1.79. In assay [7], the rescue above control was -1.67. Further, the cytochrome c release ratio in assay [8] is 0.98.

For the molecule `Cc1cnc(C(=O)NCCc2ccc(S(=O)(=O)NC(=O)NC3CCCCC3)cc2)cn1`, the period change in [1] was 0.035 h (inactive). In assay [4], the survival is 31.5 (inactive). Besides, the inhibition in assay [2] was -1% (inactive). In assay [3], the fluorescence ratio (interference) was 1 (inactive).

For `O=C(c1ccc(OCCN2CCCCC2)cc1)c1c(-c2ccc(O)cc2)sc2cc(O)ccc12`, the period change in [1] was 0.135 h (inactive). In [4], the survival was 4.58 (inactive). Besides, the inhibition in assay [2] is -6% (inactive). For the same molecule, the fluorescence ratio (interference) in [3] was 0.9 (inactive).

On to `O=C1C(c2c(O)[nH]c3ccccc23)=Nc2ccccc21`, for which the survival in [4] was 88 (inactive). Further, the fold fluorescence in assay [9] was 3.17 [at 190.6 µM] (inactive).

Take `NC(=O)c1ncn(C2OC(CO)C(O)C2O)n1` (stereo unspecified): the inhibition in [10] (at 0.5 µM) was -9.72% (inactive); in [10] (measured here: combination with BGB IC40, at 0.05 µM), -31.9%; in assay [10] (setting [21]) it was 21.6%; in assay [10] (setting [22]), -1.97%; in assay [11] (at 0.5 µM), -9.01% (inactive); in assay [11] (measured here: combination with BGB at IC20, at 0.5 µM), -25.7%. Besides, the inhibition is -6.71% in assay [11] (measured here: combination with cisplatin at IC20, at 0.5 µM); -4.13% (inactive) in assay [12] (at 0.5 µM); -1.27% in [12] (measured here: combo with BGB at IC20, at 0.5 µM); -10.7% in assay [12] (measured here: combo with cisplatin at IC20, at 0.5 µM); 3.07% (inactive) in assay [13] (at 0.5 µM); 9.47% in assay [13] (measured here: inhibition with BGB combination, at 0.05 µM). In addition, the inhibition in [13] (measured here: inhibition with cisplatin combination, at 0.05 µM) was -5.32%; in assay [14] (at 0.5 µM), 1.38% (inactive); in [14] (setting [21]), -4.76%; in assay [14] (setting [22]), 3.14%; in [15] (at 0.5 µM), -5.54% (inactive); in [15] (measured here: BGB combination, at 0.5 µM), 2.04%. Also, the inhibition is -7.02% in assay [15] (measured here: BGB combination, at 5 µM); -11.9% in [15] (measured here: cisplatin combination, at 0.5 µM); 6.23% in [15] (measured here: cisplatin combination, at 5 µM); 5.54% in [16] (BGB combination, concentration series, at 5 µM); 1.33% (inactive) in assay [16] (at 0.5 µM); 1.04% in assay [16] (cisplatin combination, concentration series, at 5 µM). Besides, the inhibition is -5.97% (inactive) in [17]; -5.76% in assay [17] (measured here: combo with BGB IC20); -5.35% in assay [17] (measured here: combo with cisplatin IC20); 6.99% (inactive) in assay [18] (at 0.5 µM); 12.1% in [18] (cisplatin combination, at 0.5 µM); -28.4% in [18] (cisplatin combination, at 5 µM). In addition, the inhibition is 25.7% in assay [18] (measured here: BGB IC40 combination 0.05 uM, at 0.05 µM); 8.51% in assay [18] (single agent, at 5 µM); 9.1% (inactive) in assay [19] (at 0.5 µM); 13.6% in [19] (cisplatin combo, at 5 µM); 7.76% in [19] (measured here: BGB IC40 combination, at 0.05 µM); 29.4% in assay [19] (setting [21]). The inhibition is -9.79% in assay [19] (single agent, at 5 µM); -15.9% (inactive) in [20] (at 0.5 µM); -14.4% in assay [20] (measured here: with BGB IC20 combination, at 0.5 µM); -16.7% in [20] (measured here: with cisplatin IC20 combination, at 0.5 µM); 17.7% in [20] (single agent, at 0.05 µM); -14.1% in assay [20] (single agent, at 5 µM).

Regarding `CC(N)(Cc1ccc(O)c(O)c1)C(=O)O` (stereo unspecified), the period change in assay [1] is -0.1 h (inactive). Besides, in assay [2], the inhibition is 0% (inactive). The fluorescence ratio (interference) in assay [3] was 1 (inactive).
